# Reference: publication PMC11006913
# Where a chain is given by its changes, count along the chain named.
# Key:
# Experiment in all cases: PBM; 200 nM protein, PBS
# Details in all cases: dsDNA, one strand shown
# [1] = target: NKX2-5 (Homo sapiens, UniProt P52952 125-210, R139K)
# [2] = target: SHOX (Homo sapiens, UniProt O15266 103-189)
# [3] = target: T1, NKX2-4 (Homo sapiens, UniProt Q9H2Z4 175-261, P217L)
# T1 sequence: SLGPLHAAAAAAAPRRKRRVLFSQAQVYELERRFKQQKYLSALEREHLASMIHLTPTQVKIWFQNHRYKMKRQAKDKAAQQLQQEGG
# [4] = target: T2, NKX2-4 (Homo sapiens, UniProt Q9H2Z4 175-261, T231S)
# T2 sequence: T1 sequence with L43P, T57S
# [5] = target: T3, NKX2-4 (Homo sapiens, UniProt Q9H2Z4 175-261)
# T3 sequence: T1 sequence with L43P
# [6] = target: T4, NKX2-6 (Homo sapiens, UniProt A6NCS4 118-204, R150C)
# T4 sequence: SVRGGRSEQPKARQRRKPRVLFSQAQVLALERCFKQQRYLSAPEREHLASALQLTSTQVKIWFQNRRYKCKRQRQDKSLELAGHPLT
# [7] = target: T5, NKX2-6 (Homo sapiens, UniProt A6NCS4 118-204)
# T5 sequence: T4 sequence with C33R
# [8] = target: T6, NKX2-4 (Homo sapiens, UniProt Q9H2Z4 175-261, R246Q)
# T6 sequence: T1 sequence with L43P, R72Q
# [9] = target: T7, NKX2-6 (Homo sapiens, UniProt A6NCS4 118-204, F151L)
# T7 sequence: T4 sequence with C33R, F34L
# [10] = target: NKX3-2 (Homo sapiens, UniProt P78367 192-278, P234S)
# [11] = target: NKX2-5 (Homo sapiens, UniProt P52952 125-210)
# [12] = target: NKX3-2 (Homo sapiens, UniProt P78367 192-278)
# [13] = target: HOXB4 (Homo sapiens, UniProt P17483 148-234)
# [14] = target: HOXB4 (Homo sapiens, UniProt P17483 148-234, V174I)
# Chain of HOXB4 (Homo sapiens, UniProt P17483 148-234, V174I) (P17483 148-234 V174I): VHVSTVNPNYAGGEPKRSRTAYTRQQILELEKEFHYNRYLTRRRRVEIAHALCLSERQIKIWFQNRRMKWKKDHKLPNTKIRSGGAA
# Chain of NKX3-2 (Homo sapiens, UniProt P78367 192-278) (P78367 192-278): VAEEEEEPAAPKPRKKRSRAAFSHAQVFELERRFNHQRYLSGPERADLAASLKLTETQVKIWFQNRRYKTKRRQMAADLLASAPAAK
# Chain of NKX2-5 (Homo sapiens, UniProt P52952 125-210, R139K) (P52952 125-210 R139K): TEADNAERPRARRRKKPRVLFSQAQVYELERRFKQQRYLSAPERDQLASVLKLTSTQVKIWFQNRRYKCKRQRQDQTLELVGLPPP
# Chain of NKX3-2 (Homo sapiens, UniProt P78367 192-278, P234S) (P78367 192-278 P234S): as the sequence (P78367 192-278) above, with P43S counted along it
# Chain of NKX2-5 (Homo sapiens, UniProt P52952 125-210) (P52952 125-210): as the sequence (P52952 125-210 R139K) above, with K15R counted along it
# Chain of HOXB4 (Homo sapiens, UniProt P17483 148-234) (P17483 148-234): as the sequence (P17483 148-234 V174I) above, with I27V counted along it
# Chain of SHOX (O15266 103-189): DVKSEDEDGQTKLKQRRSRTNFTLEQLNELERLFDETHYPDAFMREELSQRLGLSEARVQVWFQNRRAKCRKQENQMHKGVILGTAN
Sequence,binding signal [1],binding signal [2],binding signal [3],binding signal [4],binding signal [5],binding signal [6],binding signal [7],binding signal [8],binding signal [9],binding signal [10],binding signal [11],binding signal [12],binding signal [13],binding signal [14]
CACTTTAA,"12.4 upbm affinity estimate (log intensity, higher = more binding, comparable within an allelic series)","8.82 upbm affinity estimate (log intensity, higher = more binding, comparable within an allelic series)","12.5 upbm affinity estimate (log intensity, higher = more binding, comparable within an allelic series)","12.9 upbm affinity estimate (log intensity, higher = more binding, comparable within an allelic series)","12.3 upbm affinity estimate (log intensity, higher = more binding, comparable within an allelic series)","11.7 upbm affinity estimate (log intensity, higher = more binding, comparable within an allelic series)","13.4 upbm affinity estimate (log intensity, higher = more binding, comparable within an allelic series)","13 upbm affinity estimate (log intensity, higher = more binding, comparable within an allelic series)","10.7 upbm affinity estimate (log intensity, higher = more binding, comparable within an allelic series)","12.5 upbm affinity estimate (log intensity, higher = more binding, comparable within an allelic series)","12.4 upbm affinity estimate (log intensity, higher = more binding, comparable within an allelic series)","12.6 upbm affinity estimate (log intensity, higher = more binding, comparable within an allelic series)",–,–
GTACTTAA,"13.1 upbm affinity estimate (log intensity, higher = more binding, comparable within an allelic series)",–,"12.8 upbm affinity estimate (log intensity, higher = more binding, comparable within an allelic series)","13.2 upbm affinity estimate (log intensity, higher = more binding, comparable within an allelic series)","12.6 upbm affinity estimate (log intensity, higher = more binding, comparable within an allelic series)","12 upbm affinity estimate (log intensity, higher = more binding, comparable within an allelic series)","13.9 upbm affinity estimate (log intensity, higher = more binding, comparable within an allelic series)","13.3 upbm affinity estimate (log intensity, higher = more binding, comparable within an allelic series)","11.2 upbm affinity estimate (log intensity, higher = more binding, comparable within an allelic series)","12.7 upbm affinity estimate (log intensity, higher = more binding, comparable within an allelic series)","12.9 upbm affinity estimate (log intensity, higher = more binding, comparable within an allelic series)","12.8 upbm affinity estimate (log intensity, higher = more binding, comparable within an allelic series)",–,–
CGCCCGAG,"8.73 upbm affinity estimate (log intensity, higher = more binding, comparable within an allelic series)",–,–,–,–,–,–,–,–,–,"8.76 upbm affinity estimate (log intensity, higher = more binding, comparable within an allelic series)",–,"7.76 upbm affinity estimate (log intensity, higher = more binding, comparable within an allelic series)","7.79 upbm affinity estimate (log intensity, higher = more binding, comparable within an allelic series)"
GGCACTTA,"13.1 upbm affinity estimate (log intensity, higher = more binding, comparable within an allelic series)",–,"12.7 upbm affinity estimate (log intensity, higher = more binding, comparable within an allelic series)","13.1 upbm affinity estimate (log intensity, higher = more binding, comparable within an allelic series)","12.6 upbm affinity estimate (log intensity, higher = more binding, comparable within an allelic series)","12.1 upbm affinity estimate (log intensity, higher = more binding, comparable within an allelic series)","13.8 upbm affinity estimate (log intensity, higher = more binding, comparable within an allelic series)","13.2 upbm affinity estimate (log intensity, higher = more binding, comparable within an allelic series)","11.4 upbm affinity estimate (log intensity, higher = more binding, comparable within an allelic series)","13.3 upbm affinity estimate (log intensity, higher = more binding, comparable within an allelic series)","13 upbm affinity estimate (log intensity, higher = more binding, comparable within an allelic series)","13.4 upbm affinity estimate (log intensity, higher = more binding, comparable within an allelic series)",–,–
CACTTATA,"13.1 upbm affinity estimate (log intensity, higher = more binding, comparable within an allelic series)",–,"12.6 upbm affinity estimate (log intensity, higher = more binding, comparable within an allelic series)","13 upbm affinity estimate (log intensity, higher = more binding, comparable within an allelic series)","12.5 upbm affinity estimate (log intensity, higher = more binding, comparable within an allelic series)","12.1 upbm affinity estimate (log intensity, higher = more binding, comparable within an allelic series)","13.8 upbm affinity estimate (log intensity, higher = more binding, comparable within an allelic series)","13.2 upbm affinity estimate (log intensity, higher = more binding, comparable within an allelic series)","11.2 upbm affinity estimate (log intensity, higher = more binding, comparable within an allelic series)","12.7 upbm affinity estimate (log intensity, higher = more binding, comparable within an allelic series)","12.8 upbm affinity estimate (log intensity, higher = more binding, comparable within an allelic series)","12.8 upbm affinity estimate (log intensity, higher = more binding, comparable within an allelic series)",–,–
ACGGCTGG,"8.82 upbm affinity estimate (log intensity, higher = more binding, comparable within an allelic series)",–,–,–,–,–,–,–,–,–,"8.82 upbm affinity estimate (log intensity, higher = more binding, comparable within an allelic series)",–,"7.57 upbm affinity estimate (log intensity, higher = more binding, comparable within an allelic series)","7.93 upbm affinity estimate (log intensity, higher = more binding, comparable within an allelic series)"
AGCACTTA,"12.9 upbm affinity estimate (log intensity, higher = more binding, comparable within an allelic series)",–,"12.6 upbm affinity estimate (log intensity, higher = more binding, comparable within an allelic series)","13 upbm affinity estimate (log intensity, higher = more binding, comparable within an allelic series)","12.5 upbm affinity estimate (log intensity, higher = more binding, comparable within an allelic series)","12 upbm affinity estimate (log intensity, higher = more binding, comparable within an allelic series)","13.7 upbm affinity estimate (log intensity, higher = more binding, comparable within an allelic series)","13.1 upbm affinity estimate (log intensity, higher = more binding, comparable within an allelic series)","11.3 upbm affinity estimate (log intensity, higher = more binding, comparable within an allelic series)","12.9 upbm affinity estimate (log intensity, higher = more binding, comparable within an allelic series)","12.8 upbm affinity estimate (log intensity, higher = more binding, comparable within an allelic series)","12.9 upbm affinity estimate (log intensity, higher = more binding, comparable within an allelic series)",–,–
